The text below walks through data of ChEMBL document CHEMBL1157539, “Thousands of chemical starting points for antimalarial lead identification” (Nature, 2010).

In the experiment the test system is HepG2. Nature of the experiment: GSK_TCMDC: Percent inhibition of human HepG2 cell line. Test compounds present at 10uM. The experiment is classed as functional.
In turn, `Br.CC1(C)NC(N)=NC(=N)N1OCCCSc1ccccc1` gave an Inhibition of 69%.

Consider `Cc1cc(F)ccc1Nc1nc(N(C)c2ccccc2)c2cccc(OCCO)c2n1`, for which the Inhibition came out at 34%. `Brc1ccsc1-c1nc(NCCC(c2ccccc2)c2ccccc2)no1` showed an Inhibition of 17%.

`Cc1[nH]c(C)c(-c2ccc(OCc3ccc(F)cc3)nc2)c(=O)c1Br` returned an Inhibition of 41%. The same measure for `FC(F)(F)c1ccc2[nH]c(-c3ccc(-c4cccc(CNCc5cnn(-c6ccccc6)n5)c4)s3)nc2c1.O=C(O)C(F)(F)F`: 38%; for `COc1cc(C(=O)N2CCOC(CCN3CCC[C@H]3C(=O)Nc3ccccc3)(c3ccc(Cl)c(Cl)c3)C2)cc(OC)c1OC` (stereo partly specified): 3%. The same measure for `Cc1c2ccncc2c(C)c2c1[nH]c1cc(Cc3ccccc3)c(O)cc12`: 99%; for `Cc1ccc(NC(=O)Nc2ccc(Br)cc2)cc1OCCN(C)C`: 13%; for `CCOc1cc(C(=O)NC2CCN(Cc3ccccc3)CC2)ccc1-c1nc2cc(Cl)ccc2[nH]1`: 10%. The same measure for `O=C(Nc1ccc2c(c1)CCN2C1CCN(Cc2ccc(O)cc2)C1)c1ccco1` (stereo unspecified): 0%. Turning to `Cc1cc(NC(=O)c2coc3cc(F)c(N4CC(C)N(C)C(C)C4)cc23)cnc1-c1ccc(C#N)cc1.Cl` (stereo unspecified), the Inhibition was determined as 35%. Next, `CCC(CC)OC(=O)C(C)c1cccc(C(=O)c2ccccc2)c1` (stereo unspecified): 0%; `O=C(O)C(F)(F)F.O=C1CCCN1CCCNCc1cccc(-c2ccc(-c3nc4ccccc4[nH]3)s2)c1`: 0%; `Cc1[nH]c(C)c(-c2csc3ccccc23)c(=O)c1Cl`: 7%. As to `COc1cccc(-c2ccc(C(=O)NC3CCN(Cc4ccc(C(C)(C)C)cc4)CC3)s2)c1.O=C(O)C(F)(F)F`, the Inhibition was 43%. The same measure for `CCc1ccc(N2C(N)=NC(N)=NC2(C)C)cc1.Cl`: 51%. The same measure for `O=C(Nc1ccc(Br)cc1)N1CCC(n2c(-c3ccccc3)nc3cccnc32)CC1`: 36%; for `COC(=O)c1cccc(CNCc2ccc(-c3cccc(-c4nc5cccc(C)c5[nH]4)c3)cc2)c1.O=C(O)C(F)(F)F`: 0%; for `CCCNCc1ccc(-c2ccc(CN(C(=O)c3nn(-c4ccccc4)nc3C)C(C)CN(C)C)cc2)nc1.O=C(O)C(F)(F)F` (stereo unspecified): 27%.

Compound `CCc1ccc(CN2CCC(CNC(=O)c3cc(-c4ccccc4F)cs3)C2)cc1.O=C(O)C(F)(F)F` (stereo unspecified) came in with an Inhibition of 29%.

`CCCOc1cc(O)c(-c2[nH]nc(C)c2Oc2ccccc2)cc1CC` registered an Inhibition of 0%. The same measure for `COc1ccc(NC(=O)Nc2cccc(-c3cccc(-c4nc5cc(F)ccc5[nH]4)c3)c2)cc1`: 59%; for `Cc1c(C(=O)Nc2cc(Sc3ccc(F)cc3)cc([N+](=O)[O-])c2)sc2ncn(Cc3cccc(F)c3)c(=O)c12`: 0%. The same measure for `Cc1ccc(CNc2ccc3ncc(-c4cccc(C(=O)NCCN(C)C)c4)n3n2)c(C)c1`: 97%; for `CCN(CCNC(=O)Nc1cc(C(F)(F)F)cc(C(F)(F)F)c1)c1cccc(C)c1`: 0%; for `CC1CN(Cc2ccc(-c3ccc(-c4nc5cc(F)ccc5[nH]4)s3)cc2)CC(C)O1.O=C(O)C(F)(F)F` (stereo unspecified): 35%.

One may read the Inhibition as the relative decrease from the control value, in per cent. A high value points to a strong effect.
